Test results reported in PubChem BioAssay (Tox21).
Results filed as inconclusive are left out. Calls of active or inactive are those of the source. Calls come from the whole dose curve; as a rule, active = well fitted curve in the direction sought with a large enough effect in the repeat runs; inconclusive = weak or mixed curves; inactive = no such curve, though single readings can be large; an effect the other way counts as inactive or inconclusive.

Columns and labels:
[1] = A CellTox Green Cytotoxicity Assay to monitor cytotoxicity in HepG2 cells - 0 hour (AID 1224882); note: nearly all actives have a fitted effect of over 35% in size
Procedure, shortened: (§1)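 Real-time cytotoxicity: fluorescence of a cell-impermeant cyanine dye binding DNA of dead HepG2 cells, measured repeatedly (0–40 h) during compound exposure at 37 C. Cells seeded 600/well with reagent, dosed after 5 h.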

[2] = A CellTox Green Cytotoxicity Assay to monitor cytotoxicity in HepG2 cells - 32 hour (AID 1224883); note: nearly all actives have a fitted effect of over 50% in size
Procedure, shortened: as §1

[3] = A CellTox Green Cytotoxicity Assay to monitor cytotoxicity in HEK293 cells - 8 hour (AID 1224884); note: nearly all actives have a fitted effect of over 35% in size
Procedure, shortened: (§2)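 Fluorescence from a DNA-binding dye excluded by viable cells was measured repeatedly in the same HEK293 wells (600 cells/well) during continuous compound exposure at 37 C. Each assay gives one read point: 0, 8, 16, 24, 32 or 40 h.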

[4] = qHTS RealTime-Glo MT Cell Viability Assay in HepG2 cells - 16 hour (AID 1224885); note: nearly all actives have a fitted effect of over 50% in size
Procedure, shortened: (§3)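 Tox21 10K library screened in qHTS format on HepG2 cells carrying RealTime-Glo reagents. Compounds were added after a 5 h preincubation, and the luminescent signal from continuous culture was measured repeatedly during 40 h treatment.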

[5] = qHTS RealTime-Glo MT Cell Viability Assay in HEK293 cells - 24 hour (AID 1224886); note: top concentration of the series differs between compounds; nearly all actives have a fitted effect of over 50% in size
Procedure, shortened: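 Luminescence generated by NanoLuc from substrate produced by living HEK293 cells served as the viability signal. Each value reflects the reading at its stated time point during continuous 40 h compound exposure at 37 C.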

[6] = qHTS RealTime-Glo MT Cell Viability Assay in HEK293 cells - 8 hour (AID 1224887); note: top concentration of the series differs between compounds; nearly all actives have a fitted effect of over 50% in size
Procedure, shortened: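 Luminescence, which tracks viable cell number through reduction of the prosubstrate to a NanoLuc substrate, was read over continuous 37 C culture. Cells (600/well) were premixed with reagent and rested 5 h before 23 nL of compound in DMSO was pinned.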

[7] = A CellTox Green Cytotoxicity Assay to monitor cytotoxicity in HEK293 cells - 16 hour (AID 1224888); note: nearly all actives have a fitted effect of over 35% in size
Procedure, shortened: as §2

[8] = qHTS RealTime-Glo MT Cell Viability Assay in HepG2 cells - 0 hour (AID 1224889); note: nearly all actives have a fitted effect of over 50% in size
Procedure, shortened: as §3

[9] = A CellTox Green Cytotoxicity Assay to monitor cytotoxicity in HepG2 cells - 8 hour (AID 1224890); note: nearly all actives have a fitted effect of over 45% in size
Procedure, shortened: as §1

[10] = qHTS assay to identify small molecule antagonists of the estrogen receptor alpha (ER-alpha) signaling pathway using the BG1 cell line in the presence of 0.1 nM 17-beta-estradiol - cell viability counter screen (AID 1259241); note: nearly all actives have a fitted effect of over 40% in size
Procedure, shortened: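 CellTiter-Fluor read (30 min, 37C) on ER-alpha/ERE-luc VM7Luc4E2 cells; 22 hr compound treatment; agonist 0.1 nM E2 final; same-well multiplex.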

Measured: Potency

C/C=C(/C(=C/C)c1ccc(OC(C)=O)cc1)c1ccc(OC(C)=O)cc1
inactive: [1] | [2] | [3] | [4] | [5] | [6] | [7] | [8] | [9] | [10]

C1CCCNCCC1
inactive: [1] | [2] | [3] | [4] | [5] | [6] | [7] | [8] | [9] | [10]

O=C1C(O)=C(O)C(=O)C(O)=C1O
inactive: [1] | [2] | [3] | [4] | [5] | [6] | [7] | [8] | [9] | [10]

Cc1cc(N)c2cc(NC(=O)Nc3ccc4nc(C)cc(N)c4c3)ccc2n1
inactive: [1] | [2] | [3] | [4] | [5] | [6] | [7] | [8] | [9] | [10]

CN(C)CCN(Cc1ccsc1)c1ccccn1
inactive: [1] | [2] | [3] | [4] | [5] | [6] | [7] | [8] | [9] | [10]

CC(=O)[O][Al][O]C(C)=O
inactive: [1] | [2] | [3] | [4] | [5] | [6] | [7] | [8] | [9] | [10]

NCc1ccccc1Sc1ccccc1CO
inactive: [1] | [2] | [3] | [4] | [5] | [6] | [7] | [8] | [9] | [10]

CC(CC=O)c1ccccc1 (stereo not given)
inactive: [1] | [2] | [3] | [4] | [5] | [6] | [7] | [8] | [9] | [10]

C=C1[C@H]2CC[C@@H]3[C@H]2C(C)(C)CCC[C@]13C
inactive: [1] | [2] | [3] | [4] | [5] | [6] | [7] | [8] | [9] | [10]

CCN(CC)CCNC(=O)c1cc(Br)c(N)cc1OC
inactive: [1] | [2] | [3] | [4] | [5] | [6] | [7] | [8] | [9] | [10]

NCCCN1CCOCC1
inactive: [1] | [2] | [3] | [4] | [5] | [6] | [7] | [8] | [9] | [10]

CCC(Cl)CCC(Cl)C(Cl)CC(Cl)C(Cl)C(Cl)CCl (stereo not given)
inactive: [1] | [2] | [3] | [4] | [5] | [6] | [7] | [8] | [9] | [10]

C=CC(=O)OCCOc1ccccc1
inactive: [1] | [2] | [3] | [4] | [5] | [6] | [7] | [8] | [9] | [10]

Nc1cccc(S(=O)(=O)c2cccc(N)c2)c1
inactive: [1] | [2] | [3] | [4] | [5] | [6] | [7] | [8] | [9] | [10]

CC(=O)OC[C@H]1O[C@@H](n2ncc(=O)[nH]c2=O)[C@H](OC(C)=O)[C@@H]1OC(C)=O
inactive: [1] | [2] | [3] | [4] | [5] | [6] | [7] | [8] | [9] | [10]

CN(C)CCN(Cc1ccc(Cl)cc1)c1ccccn1
inactive: [1] | [2] | [3] | [4] | [5] | [6] | [7] | [8] | [9] | [10]

CCCCCCc1ccc(-c2ccc(C#N)cc2)cc1
inactive: [1] | [2] | [3] | [4] | [5] | [6] | [7] | [8] | [9] | [10]

O=C(O)C1(C(=O)Nc2ccc(Cl)cc2Cl)CC1
inactive: [1] | [2] | [3] | [4] | [5] | [6] | [7] | [8] | [9] | [10]

O=C(O)CC(=O)C(=O)O
inactive: [1] | [2] | [3] | [4] | [5] | [6] | [7] | [8] | [9] | [10]

O=[N+]([O-])c1ccc2[nH]ncc2c1
inactive: [1] | [2] | [3] | [4] | [5] | [6] | [7] | [8] | [9] | [10]

COC(C)(C)CCO
inactive: [1] | [2] | [3] | [4] | [5] | [6] | [7] | [8] | [9] | [10]

c1ccc(CNCCNCc2ccccc2)cc1
inactive: [1] | [2] | [3] | [4] | [5] | [6] | [7] | [8] | [9] | [10]
